Compound activity: PubChem, National Center for Advancing Translational Sciences (NCATS)
Many of the other results were omitted from the sample, so hits are more common in it than they were.
Cycloheximide cs: Cycloheximide Counterscreen for Small Molecule Inhibitors of Shiga Toxin; cell reporter, cycloheximide protein synthesis inhibition counterscreen; max response, %; hit rate 12% among 300,000; in the data active = max response mostly above about 13%, no sharp cut-off; inactive = mostly below about 14%; note: read at 38.3 µM for the half of the compounds with a filed dose; 0% is about no effect
RE007 growth inh: qHTS Assay for Inhibitors of the HIV-1 protein Vpr; S. pombe RE007 Vpr strain, BacTiter-Glo ATP luminescence, 24 h; Potency, µM (titrated, usually from 92.2 µM), for the others: at the top dose activity change, negative = less growth, hits mostly inhibitors; hit rate 0.21% among 360,000; active = well fitted falling curve with a large enough effect; inconclusive = small, poorly fitted or top-dose-only effect; inactive = no such curve, though single readings can be large or run the other way; note: potency is the fitted concentration of half-maximal effect; % is set by controls: 0 for no effect and ±100 for the full control effect; nearly all actives have a fitted effect of over 50% in size
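Fission yeast RE007 carrying one integrated HIV-1 vpr copy, seeded at OD 0.01 in PMG+AL medium with 23 nL pinned compound. Grown 24 h at 30 degrees; viability read by BacTiter-Glo luminescence after 5 min.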
Shiga inhibitor: A qHTS for Small Molecule Inhibitors of Shiga Toxin. Vero cells, Shiga toxin protein synthesis inhibition reporter. inhibition, % at 38.7 µM. hit rate 9.2% among 290,000; in the data active = inhibition mostly above about 28%, no sharp cut-off; inactive = mostly below about 43%; note: 0% is about no effect
FBPA Giardia inh: qHTS Assay for Inhibitors of Fructose-1,6-bisphosphate Aldolase from Giardia Lamblia; Potency, µM (doses to about 59.6 µM), without a hit: at the top dose activity, negative = inhibition, usual class: inhibitors; purified Giardia FBPA; hit rate 0.71% among 290,000; note: potency is the fitted concentration of half-maximal effect; % is set by controls: 0 for no effect and ±100 for the full control effect; nearly all actives have a fitted effect of over 55% in size
Target sequence (A8B2U2 whole entry, looked up): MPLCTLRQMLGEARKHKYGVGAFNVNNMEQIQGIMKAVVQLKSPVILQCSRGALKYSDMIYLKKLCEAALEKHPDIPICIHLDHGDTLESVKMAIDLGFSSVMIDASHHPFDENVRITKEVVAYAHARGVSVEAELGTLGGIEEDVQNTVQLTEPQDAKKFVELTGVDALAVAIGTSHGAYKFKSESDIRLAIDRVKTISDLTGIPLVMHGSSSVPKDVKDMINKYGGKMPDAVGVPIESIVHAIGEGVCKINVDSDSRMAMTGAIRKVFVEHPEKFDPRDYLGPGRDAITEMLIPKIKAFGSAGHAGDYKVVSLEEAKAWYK
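Giardia FBPA (40 nM reagent) was preincubated 10 min at RT with compound (up to 57.5 uM final), then substrate plus GAPDH/TPI/NAD/arsenate coupling system with diaphorase/resazurin was added; resorufin fluorescence (525/598 nm) was read after 20 min.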
TbPYK inhibitor: qHTS of Trypanosoma Brucei Inhibitors; pyruvate kinase (Trypanosoma brucei), Q57TT1; TbPYK enzyme, Kinase-Glo Plus ATP luminescence, 45 min; Potency, µM (series often up to 76.8 µM), for inactives: at the top dose activity, negative = inhibition, hits mostly inhibitors; hit rate 0.12% among 410,000; note: potency is the fitted concentration of half-maximal effect; % is set by controls: 0 for no effect and ±100 for the full control effect; nearly all actives have a fitted effect of over 50% in size
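In this concentration-response screen, enzyme-free wells defined baseline while DMSO plates tracked drift. Each reaction combined TbPYK, substrate, compound and 130 uM ADP for 45 min at room temperature. Kinase-Glo Plus luminescence gave the signal.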
LmPK inh: qHTS Assay for Inhibitors of Leishmania Mexicana Pyruvate Kinase (LmPK) | Q27686 | purified LmPK, Kinase-Glo ATP luminescence, 1 h | Potency, µM (series often up to 57.5 µM), for inactives: at the top dose activity change, negative = inhibition, actives largely listed as inhibitors | hit rate 0.37% among 290,000; note: potency is the fitted concentration of half-maximal effect; % is set by controls: 0 for no effect and ±100 for the full control effect
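In 50 mM imidazole pH 7.2 with 7 mM MgCl2, LmPK (0.1 nM) turned over PEP (0.5 mM) and ADP (0.1 mM) for 1 h at room temperature. Luciferase read-out of ATP.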
* marks the source's active call; other numbers are inactive results; ? = inconclusive; . = not tested or not shown; ! = not active in a repeat. Unless noted, calls come from the whole dose curve; as a rule, active = well fitted curve in the direction sought with a large enough effect; inconclusive = small, poorly fitted or top-dose-only effect, or another doubt; inactive = no such curve, though single readings can be large; an effect the other way counts as inactive or inconclusive.

SMILES	Cycloheximide cs	RE007 growth inh	Shiga inhibitor	FBPA Giardia inh	TbPYK inhibitor	LmPK inh
Cc1ccc(C(=O)NCC(=O)OCc2cc(=O)n3c(C)csc3n2)cc1	.	.	.	.	2%	.
c1ccc(-c2nc(NCc3cccnc3)c3ccccc3n2)cc1	-2	-7%	-2	-9%	1%	6%
O=[N+]([O-])c1ccc(O)c(C=Nc2ccc3c(c2)OCCO3)c1	112*	-46%	108*	-18%	-15%	2%
Fc1ccc(CNCc2ccccc2Cl)cc1	14	17%	24	?	6%	0%
COc1ccc(N2CCN(C(=O)c3cc4c(=O)n(Cc5cccnc5)ccc4nc3C)CC2)cc1	.	.	.	.	4%	.
CC(=O)c1sc(NC(=O)CCS(=O)(=O)c2ccccc2)nc1C	57*	10%	58*	-17%	4%	-6%
O=S1(=O)c2ccc(Br)cc2N2CCC[C@@H]2CN1Cc1ccccc1	.	-8%	.	.	-4%	.
CC(=O)Nc1ccc(NC(=O)CSc2nc(N)c(NC(=O)c3ccco3)c(=O)[nH]2)cc1	-2	1%	2	.	-2%	1%
Cc1ccc(Sc2ncccc2O)cc1	.	-8%	.	.	0%	.
CCOc1ccccc1C(=O)Oc1c(S(=O)(=O)c2ccc(C)cc2)c(C)nn1-c1ccccc1	.	.	.	.	-4%	.
COc1ccccc1NC(=O)c1ccc(-c2ccccc2F)o1	28*	-2%	70*	-4%	3%	1%
CN(c1cc(=O)n2ccccc2n1)C1CCCCC1	24*	-18%	24	-8%	5%	-5%
COCCNCc1cc(C)n(-c2cc(S(=O)(=O)N3CCOCC3)ccc2N2CCCC2)c1C	.	1%	.	.	2%	.
O=C(c1ccccc1F)N1CCN(c2ccc([N+](=O)[O-])c(NCC3CCCO3)c2)CC1 (centres undefined)	-2	5%	-12	-18%	6%	0%
N=c1oc2cc(O)ccc2cc1C(=O)Nc1ccc(Br)cc1	29*	-13%	41*	2%	-4%	0%
NNc1ccccc1	14*!	.	11	-16%	4%	.
COc1ccc(Nc2nc(N)nc(CCl)n2)cc1	67*	20%	78*	0%	0%	-14%
NS(=O)(=O)c1ccc(NC(=O)c2ccc3c(c2)CCCC3)cc1	48*	-3%	45	-2%	2%	-3%
CN(C)CCNc1nc2sc3c(c2c(=O)n1Cc1ccccc1)CCCCC3	-1	12%	-6	-2%	1%	2%
CCc1ccc(NC(=O)CC2C(=O)N(c3cccc(OC)c3)C(=O)N2Cc2ccc(F)cc2)cc1 (centres undefined)	.	.	.	.	0%	.
COc1cc(Cl)ccc1OCc1cc(C(=O)NC(C)Cc2cnccn2)no1 (centres undefined)	42*	-6%	70*	.	-2%	-4%
COc1ccc(CN2CCN(Cc3ccc(C(F)(F)F)cc3)CC2)c(OC)c1	-6	-22%	-4	?	20%	-4%
O=C(Oc1c(Cl)cc(Cl)c2ccccc12)N1CCCCC1	14	11%	35	3%	-10%	1%
c1ccc(CN2CCN(c3nc4ccccc4c4ccccc34)CC2)cc1	2	10%	-11	0%	2%	7%
Cn1c(=Nc2ccccc2)sc2ccccc21	36*	1%	82	1%	-10%	8%
SMILES	Cycloheximide cs	RE007 growth inh	Shiga inhibitor	FBPA Giardia inh	TbPYK inhibitor	LmPK inh
CN(C)C(=O)c1ccc(-c2nc(N(C)C)c3ccccc3n2)cc1	.	.	.	-19%	.	.
CC1CCN(C(=O)CSc2nnc(-c3ccccc3Cl)o2)CC1	.	.	.	.	2%	.
Cc1nc(N)nc(-c2ccccc2O)n1	24*	-23%	47	0%	1%	0%
Cn1ccsc1=NC(=O)c1ccc(Cl)c([N+](=O)[O-])c1	16*	-13%	53*	-4%	3%	-1%
O=C1Nc2ccccc2S/C1=C\C(=O)N1CCCC1	27*	.	72*	4%	.	6%
CCN(CC)C(=O)c1cc([N+](=O)[O-])cc2c1-c1ccc([N+](=O)[O-])cc1C2=C(C#N)C#N	-2	-3%	9	7.1µM*	-1%	-1%
CC(=O)Nc1nc2cc3c(cc2s1)OCO3	31*	-11%	96*	1%	-9%	-15%
COc1ccc(NC(=O)C(C)n2nc(-c3ccc(C)c(C)c3)ccc2=O)cc1OC (centres undefined)	.	.	.	.	-4%	.
CCOc1ccccc1CNC(=O)c1cc2cc(S(=O)(=O)N3CCCCC3)ccc2n1C	.	.	.	.	1%	.
CN(C)c1ccc(NC(=O)CCCc2ccccc2)cc1	36*	4%	100*	?	?	-8%
O=C(NC1CCCCC1)C(C1CC1)n1c(=O)c(-c2cc3ccccc3[nH]2)nc2ccccc21 (centres undefined)	.	0%	.	.	.	.
CN1C/C(=C/c2ccc(B(O)O)cc2)C(=O)/C(=C/c2ccc(B(O)O)cc2)C1	-12	.	-2	-14%	.	.
CCCCOC(=O)/C(=C/C=C/c1ccccc1)NC(=O)c1ccccc1	49*	7%	41	1%	3%	5%
CN(C)c1ccc(/C=C(/C#N)C(=O)NCc2ccccc2)o1	59*	-6%	31	-5%	-9%	-1%
O=C(CCl)Nc1cn(-c2ccccc2)nc1-c1ccc(F)cc1	24*	-11%	19	-3%	0%	1%
CCO/C=C1\C(=O)N(c2ccccc2)C(=O)c2ccccc21	40*	7%	69*	14%	-2%	5%
O=C(C=Cc1cccnc1)c1ccccc1	.	45µM*	.	.	-2%	.
O=C(CCc1ccccc1)NNC(=O)Nc1cccc(Cl)c1	17*	-2%	36	-1%	2%	-3%
CCOC(=O)Cc1c(C)nc2c(-c3cccc(Br)c3)cnn2c1C	4	21%	-6	1%	-3%	0%
Cc1cc(C)c2oc(-c3cccc(NC(=O)c4ccc(-c5cccc([N+](=O)[O-])c5)o4)c3)nc2c1	.	.	.	.	3%	.
Cc1ccc(-c2ccc(CCC(=O)O)n2-c2cccc(O)c2)cc1	40*	1%	121*	13%	-10%	2%
CCN(CC)C(=O)CCSc1nnc(-c2ccco2)o1	30*	2%	37	2%	-2%	6%
OC(CN1CCCC1)Cn1ccc2ccccc21 (centres undefined)	-4	-8%	-3	?	23%	0%
COc1ccc(-c2noc(CN(C)C(=O)c3ccoc3C)n2)cc1	24*	17%	25	2%	2%	-2%
